Seven sequences from publication PMC2807882, “Conservation of DNA-binding specificity and oligomerisation properties within the p53 family” can be followed below.

Among the targets are Hsp53 (Homo sapiens, UniProt P04637 1-393); Xlp53 (Xenopus laevis, UniProt Q7T1D0 1-362); Mmp53 (Mus musculus, UniProt P02340 1-390).
Assay in all cases: fluorescence anisotropy competition titration; 25 mM sodium phosphate (purification buffer pH 7.2), 225 mM NaCl, 10% v/v glycerol, 5 mM DTT, 0.2 mg/mL BSA, 22 C; low values mean tight binding
Holding throughout (details): protein: recombinant; tags: N-terminal 6xHis-lipoyl-TEV tag, cleaved; chain copies: 4; dsDNA, one strand shown

The next test concerns the target T1, Dmp53 (Drosophila melanogaster, UniProt Q9N6D8 1-385).
T1 sequence: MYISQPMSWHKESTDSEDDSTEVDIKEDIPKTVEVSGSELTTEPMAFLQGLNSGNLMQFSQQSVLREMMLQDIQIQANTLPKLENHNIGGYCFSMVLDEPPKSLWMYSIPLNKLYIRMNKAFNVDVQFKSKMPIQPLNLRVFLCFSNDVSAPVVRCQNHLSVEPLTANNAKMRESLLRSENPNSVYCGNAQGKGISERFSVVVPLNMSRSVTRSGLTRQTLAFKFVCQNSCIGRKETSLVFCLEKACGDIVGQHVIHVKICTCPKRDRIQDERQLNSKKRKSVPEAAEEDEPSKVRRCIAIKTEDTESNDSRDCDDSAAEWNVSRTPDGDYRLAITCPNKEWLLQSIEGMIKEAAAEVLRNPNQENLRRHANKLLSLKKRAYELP

The target of a further test is T2, Drp53 (Danio rerio, UniProt P79734 1-373).
T2 sequence: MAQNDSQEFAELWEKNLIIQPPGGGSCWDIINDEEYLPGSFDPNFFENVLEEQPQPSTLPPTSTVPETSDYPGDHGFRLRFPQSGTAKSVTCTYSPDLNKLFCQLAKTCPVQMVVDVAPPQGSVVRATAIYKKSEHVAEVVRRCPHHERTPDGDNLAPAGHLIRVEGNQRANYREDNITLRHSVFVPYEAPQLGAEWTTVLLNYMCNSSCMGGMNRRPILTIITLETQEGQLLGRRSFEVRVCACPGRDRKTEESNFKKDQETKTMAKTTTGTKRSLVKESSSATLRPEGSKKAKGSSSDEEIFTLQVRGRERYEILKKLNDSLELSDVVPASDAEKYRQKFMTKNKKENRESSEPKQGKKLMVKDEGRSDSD

The target of a further test is T3, ΔNp63α (Homo sapiens, UniProt Q9H3D4-2 1-586).
T3 sequence: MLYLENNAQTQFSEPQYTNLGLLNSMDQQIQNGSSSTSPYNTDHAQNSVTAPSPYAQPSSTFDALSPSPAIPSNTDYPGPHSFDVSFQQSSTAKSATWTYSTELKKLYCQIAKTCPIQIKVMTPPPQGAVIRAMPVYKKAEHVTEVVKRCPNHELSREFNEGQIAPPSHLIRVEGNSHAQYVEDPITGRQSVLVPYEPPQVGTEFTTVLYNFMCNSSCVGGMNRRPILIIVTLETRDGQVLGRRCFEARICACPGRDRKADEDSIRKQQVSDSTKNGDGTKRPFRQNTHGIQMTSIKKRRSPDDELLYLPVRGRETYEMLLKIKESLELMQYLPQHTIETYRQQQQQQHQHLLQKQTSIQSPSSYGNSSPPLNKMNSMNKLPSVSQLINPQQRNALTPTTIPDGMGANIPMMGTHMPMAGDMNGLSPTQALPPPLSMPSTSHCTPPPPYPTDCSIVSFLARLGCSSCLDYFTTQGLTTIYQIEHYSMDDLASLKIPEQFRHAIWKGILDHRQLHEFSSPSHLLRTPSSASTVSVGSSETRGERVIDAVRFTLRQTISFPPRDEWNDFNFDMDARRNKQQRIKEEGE

A further test deals with T4, ΔNp63β (Homo sapiens, UniProt Q9H3D4-4 1-461).
T4 sequence: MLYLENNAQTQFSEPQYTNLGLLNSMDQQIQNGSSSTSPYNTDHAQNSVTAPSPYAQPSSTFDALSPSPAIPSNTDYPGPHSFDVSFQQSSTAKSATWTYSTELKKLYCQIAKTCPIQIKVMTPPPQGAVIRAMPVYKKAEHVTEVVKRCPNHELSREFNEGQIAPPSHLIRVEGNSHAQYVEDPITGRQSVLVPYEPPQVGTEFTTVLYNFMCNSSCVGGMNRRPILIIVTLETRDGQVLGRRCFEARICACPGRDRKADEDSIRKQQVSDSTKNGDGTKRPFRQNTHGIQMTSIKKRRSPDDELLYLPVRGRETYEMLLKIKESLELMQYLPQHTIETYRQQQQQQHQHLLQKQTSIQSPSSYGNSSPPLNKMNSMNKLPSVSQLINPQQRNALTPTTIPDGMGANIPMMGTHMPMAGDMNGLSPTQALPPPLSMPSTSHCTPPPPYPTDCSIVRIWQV

A further test deals with T5, ΔNp63γ (Homo sapiens, UniProt Q9H3D4-6 1-393).
T5 sequence: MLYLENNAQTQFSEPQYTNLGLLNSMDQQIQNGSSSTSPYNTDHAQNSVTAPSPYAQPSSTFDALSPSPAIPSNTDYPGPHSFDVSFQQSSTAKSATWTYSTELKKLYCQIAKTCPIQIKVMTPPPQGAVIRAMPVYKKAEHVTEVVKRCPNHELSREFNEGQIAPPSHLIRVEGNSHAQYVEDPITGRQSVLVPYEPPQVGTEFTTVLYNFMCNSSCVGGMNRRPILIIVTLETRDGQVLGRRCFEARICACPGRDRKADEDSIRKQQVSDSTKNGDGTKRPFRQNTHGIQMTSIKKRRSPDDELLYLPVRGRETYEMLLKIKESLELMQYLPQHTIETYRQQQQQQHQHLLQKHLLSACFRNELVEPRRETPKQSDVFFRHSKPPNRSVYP

For another test, the target named is T6, ΔNp73β (Homo sapiens, UniProt O15350-9 1-450).
T6 sequence: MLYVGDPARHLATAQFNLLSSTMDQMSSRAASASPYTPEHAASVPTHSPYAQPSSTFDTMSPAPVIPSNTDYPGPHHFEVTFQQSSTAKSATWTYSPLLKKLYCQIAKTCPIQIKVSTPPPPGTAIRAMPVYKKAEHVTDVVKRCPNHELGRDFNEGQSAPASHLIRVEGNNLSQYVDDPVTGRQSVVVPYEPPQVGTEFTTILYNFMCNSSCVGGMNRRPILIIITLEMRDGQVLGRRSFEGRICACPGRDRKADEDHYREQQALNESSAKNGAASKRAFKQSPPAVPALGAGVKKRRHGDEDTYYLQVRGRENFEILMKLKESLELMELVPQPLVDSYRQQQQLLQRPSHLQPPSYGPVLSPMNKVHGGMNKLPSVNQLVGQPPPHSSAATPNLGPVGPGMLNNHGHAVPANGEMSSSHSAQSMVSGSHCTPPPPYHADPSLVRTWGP

The next test concerns the target T7, p73CT (Homo sapiens, UniProt O15350 104-383).
T7 sequence: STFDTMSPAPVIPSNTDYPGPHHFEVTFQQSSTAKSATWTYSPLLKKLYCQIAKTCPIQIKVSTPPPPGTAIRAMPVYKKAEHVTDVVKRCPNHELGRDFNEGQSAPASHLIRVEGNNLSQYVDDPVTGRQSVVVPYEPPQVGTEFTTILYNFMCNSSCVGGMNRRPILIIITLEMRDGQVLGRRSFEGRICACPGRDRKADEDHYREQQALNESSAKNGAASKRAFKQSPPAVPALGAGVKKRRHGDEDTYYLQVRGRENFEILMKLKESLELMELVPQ

Sequence of Xlp53 (Q7T1D0 entry or part of it): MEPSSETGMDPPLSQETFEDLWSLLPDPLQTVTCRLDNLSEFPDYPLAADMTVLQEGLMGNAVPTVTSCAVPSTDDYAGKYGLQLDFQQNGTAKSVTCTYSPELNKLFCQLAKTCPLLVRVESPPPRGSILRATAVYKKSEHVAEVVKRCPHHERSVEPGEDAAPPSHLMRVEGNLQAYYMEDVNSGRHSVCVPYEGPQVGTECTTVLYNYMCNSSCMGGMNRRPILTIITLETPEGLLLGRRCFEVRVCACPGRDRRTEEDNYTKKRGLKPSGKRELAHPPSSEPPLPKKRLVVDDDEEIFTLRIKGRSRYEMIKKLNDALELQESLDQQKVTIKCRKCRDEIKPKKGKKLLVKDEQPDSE
Sequence of Mmp53 (P02340 whole entry): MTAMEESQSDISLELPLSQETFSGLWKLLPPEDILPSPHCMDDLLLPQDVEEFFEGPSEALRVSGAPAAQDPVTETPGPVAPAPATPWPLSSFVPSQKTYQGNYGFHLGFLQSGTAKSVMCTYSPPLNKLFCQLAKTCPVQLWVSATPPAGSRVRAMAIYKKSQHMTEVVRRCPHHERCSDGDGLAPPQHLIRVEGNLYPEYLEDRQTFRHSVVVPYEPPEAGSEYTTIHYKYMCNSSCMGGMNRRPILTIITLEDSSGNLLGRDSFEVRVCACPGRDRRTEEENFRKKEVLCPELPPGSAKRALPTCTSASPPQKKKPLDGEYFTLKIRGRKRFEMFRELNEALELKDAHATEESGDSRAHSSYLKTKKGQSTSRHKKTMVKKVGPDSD
Sequence of Hsp53 (P04637 whole entry): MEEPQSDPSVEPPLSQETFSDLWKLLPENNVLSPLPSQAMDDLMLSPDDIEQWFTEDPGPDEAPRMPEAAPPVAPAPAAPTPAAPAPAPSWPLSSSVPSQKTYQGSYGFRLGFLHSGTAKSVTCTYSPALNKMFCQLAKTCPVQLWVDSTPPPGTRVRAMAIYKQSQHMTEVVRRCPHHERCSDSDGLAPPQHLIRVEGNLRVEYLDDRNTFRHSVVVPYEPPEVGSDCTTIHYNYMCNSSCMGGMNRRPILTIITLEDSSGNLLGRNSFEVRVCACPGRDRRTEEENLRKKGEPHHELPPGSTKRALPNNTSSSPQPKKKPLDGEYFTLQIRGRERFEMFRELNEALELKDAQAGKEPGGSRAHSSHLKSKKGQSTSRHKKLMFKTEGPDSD

With CGCGGAAATGTCCGGACATGTCCCGC, the binding signal in the test with Dmp53 turned out to be 1.31 delta log10 Kd; with Drp53, 1.13 delta log10 Kd; with Hsp53, 0.77 delta log10 Kd; with Xlp53, 0.9 delta log10 Kd; in the test with ΔNp63α it was 1.08 delta log10 Kd; in the test with ΔNp63β, 0.93 delta log10 Kd. Besides, the binding signal in the test with ΔNp63γ is 1.4 delta log10 Kd; in the test with ΔNp73β, 1.49 delta log10 Kd; with Mmp53, 0.52 delta log10 Kd; with p73CT, 1.35 delta log10 Kd.

As to CGCGGACATGGCCGGACATGTCCCGC, the binding signal in the test with Dmp53 is 0.93 delta log10 Kd; with Hsp53, 0.73 delta log10 Kd; with Xlp53 it was 0.89 delta log10 Kd; in the test with ΔNp63α, 0.85 delta log10 Kd; with ΔNp63β, 1.06 delta log10 Kd; in the test with ΔNp63γ it was 1.21 delta log10 Kd. The binding signal was 1.18 delta log10 Kd with ΔNp73β and 1 delta log10 Kd with p73CT.

For CGCGGACATCTCCGGACATGTCCCGC, the binding signal with Dmp53 amounted to 1.51 delta log10 Kd; with Drp53 it was 1.3 delta log10 Kd; with Hsp53, 0.9 delta log10 Kd; in the test with Xlp53, 1.38 delta log10 Kd; in the test with ΔNp63α, 1.33 delta log10 Kd; with ΔNp63β, 1.45 delta log10 Kd. The binding signal came out at 1.68 delta log10 Kd with ΔNp63γ, 1.8 delta log10 Kd with ΔNp73β, 0.67 delta log10 Kd with Mmp53 and 1.56 delta log10 Kd with p73CT.

As to CGCGCACATGTCCGGACATGTCCCGC, the binding signal in the test with Dmp53 was 0.21 delta log10 Kd; in the test with Drp53, 0.41 delta log10 Kd; with Hsp53, 0.37 delta log10 Kd; with Xlp53 it was 0.27 delta log10 Kd; with ΔNp63α, 0.15 delta log10 Kd; with ΔNp63β it was 0.36 delta log10 Kd. Further, the binding signal with ΔNp63γ was 0.37 delta log10 Kd; in the test with ΔNp73β it was 0.44 delta log10 Kd; with Mmp53, 0.28 delta log10 Kd; in the test with p73CT it was 0.39 delta log10 Kd.

For the sequence CGCGGACGTGTCCGGACATGTCCCGC, the binding signal with Dmp53 is 0.18 delta log10 Kd; in the test with Drp53, 0.54 delta log10 Kd; with Hsp53 it was 0.43 delta log10 Kd; in the test with Xlp53, 0.44 delta log10 Kd; in the test with ΔNp63α, 0.07 delta log10 Kd; with ΔNp63β, 0.2 delta log10 Kd. The binding signal with ΔNp63γ turned out to be 0.19 delta log10 Kd; in the test with ΔNp73β, 0.27 delta log10 Kd; with Mmp53, 0.31 delta log10 Kd; in the test with p73CT it was 0.22 delta log10 Kd.

With CGCGAACATGTCCGGACATGTCCCGC, the binding signal with Dmp53 was 0 delta log10 Kd; with Drp53 it was 0.08 delta log10 Kd; with Hsp53 it was 0.05 delta log10 Kd; in the test with Xlp53, 0.01 delta log10 Kd; with ΔNp63α, 0 delta log10 Kd; with ΔNp63β, 0.02 delta log10 Kd. Moreover, the binding signal is 0.1 delta log10 Kd with ΔNp63γ, 0.03 delta log10 Kd in the test with ΔNp73β, 0.08 delta log10 Kd with Mmp53 and 0.05 delta log10 Kd with p73CT.

As for CGCGGACCTGTCCGGACATGTCCCGC, the binding signal with Dmp53 was 0.54 delta log10 Kd; with Drp53, 0.77 delta log10 Kd; with Hsp53, 0.45 delta log10 Kd; in the test with Xlp53, 0.48 delta log10 Kd; with ΔNp63α, 0.3 delta log10 Kd; in the test with ΔNp63β, 0.57 delta log10 Kd. The binding signal amounted to 0.58 delta log10 Kd with ΔNp63γ, 0.64 delta log10 Kd with ΔNp73β, 0.4 delta log10 Kd with Mmp53 and 0.56 delta log10 Kd in the test with p73CT.
